Test results published in the supplement of paper PMC13380429.
Values without a mark were called inactive.

Tested on: Vero E6 infected with SARS-CoV-2
Assay: inhibition of SARS-CoV-2 cytopathic effect; higher = more antiviral protection, active = above 15
Conditions: 48 h

| SMILES | inhibition of SARS-CoV-2 cytopathic effect (1 nM) [%] | inhibition of SARS-CoV-2 cytopathic effect (8.33 nM) [%] | inhibition of SARS-CoV-2 cytopathic effect (100 nM) [%] | inhibition of SARS-CoV-2 cytopathic effect (833.33 nM) [%] | inhibition of SARS-CoV-2 cytopathic effect (10000 nM) |
| --- | --- | --- | --- | --- | --- |
| NC(=O)c1cc([N+](=O)[O-])cc([N+](=O)[O-])c1 [nitromide] | 0.52 | 1.05 | 1.48 | 0.38 | -0.05% |
| CN1CCCC(n2nc(Cc3ccc(Cl)cc3)c3ccccc3c2=O)CC1 (stereo not given) [azelastine] | -1.24 | -0.03 | -3.43 | -2.95 | -3.03% |
| OC[C@H]1O[C@@H](n2cnc3c(NC4CCCC4)ncnc32)[C@H](O)[C@@H]1O [N6-cyclopentyladenosine] | 0.37 | 0.93 | 1.63 | 4.59 | 1.5% |
| O=C(O)c1ccccc1C(=O)Nc1ccc(-c2ccccc2)cc1 [kartogenin] | 3.34 | 2.53 | 0.87 | 1.12 | 1.02% |
| CS(=O)(=O)N(Cc1ccco1)C[C@@H](O)Cn1c2ccccc2c2ccccc21 | 3.16 | 2.61 | -0.72 | 0.77 | 9.76% |
| CC(=O)OCC1=C(C(=O)O)N2C(=O)[C@@H](NC(=O)Cc3cccs3)[C@H]2SC1 [cephalothin] | 0.91 | 2.69 | 1.37 | -0.06 | 1.33% |
| Brc1c(NC2=NCCN2)ccc2nccnc12 [brimonidine] | 4.55 | 0.66 | 0.75 | 2.72 | 0.94% |
| O=C(O)c1cc(O)c2ccc(Cl)cc2n1 [7-chlorokynurenic-acid] | 1.64 | 1.28 | 1.02 | 1.24 | 1.89% |
| NC(=O)c1cccnc1 [nicotinamide] | -0.85 | 1.53 | -1.16 | 2.49 | 7.29% |
| COc1ccc(OC)c2c(=S)c3ccccc3[nH]c12 | 2.65 | 4.64 | 1.38 | 1.44 | 2.75% |
| c1ccc(CNc2ncnc3[nH]cnc23)cc1 [6-benzylaminopurine] | 0.87 | 0.37 | -1.53 | -1.37 | -1.09% |
| CC(C)n1nc(-c2ccc3oc(N)nc3c2)c2c(N)ncnc21 | 1.94 | 2.32 | 1.66 | -3.23 | -4.59% |
| CN(C)CCn1cc(S(=O)(=O)c2cccc(F)c2)c2cccnc21 | 5.3 | 5.65 | 1.09 | -1.84 | -1.97% |
| CCOC(=O)Nc1ccc(NCc2c(C)cc(C)cc2C)cc1N | 0.63 | 1.07 | -0.41 | -0.67 | 2.16% |
| Nc1ncnc(Nc2ccc(Cl)cc2)n1 [chlorazanil] | 0.82 | -0.51 | -1.09 | -1.03 | -2.14% |
| CCCOC(=O)c1ccc(O)cc1 [propyl 4-hydroxybenzoate] | -1.38 | -0.18 | -0.42 | 2.26 | -3.05% |
| CN(CCc1ccc(Cl)c(Cl)c1)CCN1CCCC1 | -1.5 | -0.54 | 2 | 3.84 | -1.25% |
| O=C1NC(=O)[C@@]2(CCOc3ccc(F)cc32)N1 [sorbinil] | -0.44 | -2.13 | -2.63 | -0.6 | -0.07% |
| CC(=O)N1CCC(C(=O)N(CCCN2CCC(Cc3ccc(C(N)=O)cc3)CC2)c2ccc(C)c(Cl)c2)CC1 | 0.74 | -0.02 | -0.6 | 0.17 | 2.52% |
| CC1(C)C(/C=C/C=C/C=C/C=C2\N(CCCCS(=O)(=O)O)c3ccc4ccccc4c3C2(C)C)=[N+](CCCCS(=O)(=O)[O-])c2ccc3ccccc3c21 [indocyanine-green] | -0.13 | 1.53 | 0.85 | 1.22 | 0.23% |

| SMILES | inhibition of SARS-CoV-2 cytopathic effect (1 nM) [%] | inhibition of SARS-CoV-2 cytopathic effect (8.33 nM) [%] | inhibition of SARS-CoV-2 cytopathic effect (100 nM) [%] | inhibition of SARS-CoV-2 cytopathic effect (833.33 nM) [%] | inhibition of SARS-CoV-2 cytopathic effect (10000 nM) |
| --- | --- | --- | --- | --- | --- |
| Clc1ccc([C@]23CNC[C@H]2C3)cc1Cl [amitifadine] | 0.8 | 2.82 | 0.87 | 1.86 | 3.82% |
| CC(C)(C)c1ccc(-c2nc3c(N4CCN(Cc5ccc6nccnc6c5)CC4)cccc3[nH]2)cc1 | 1.45 | 1.91 | 1.44 | -0.5 | 4.93% |
| CCC(=O)c1ccc(OCC(O)CN2CCN(c3ccccc3)CC2)cc1 (stereo not given) [centpropazine] | -4.09 | -0.61 | -2.65 | -0.96 | -0.58% |
| Cc1cc(-c2nc3cc(F)ccc3s2)ccc1NC(=O)[C@@H](N)CCCCN [phortress] | -1.03 | -0.88 | -0.54 | -2.21 | -5.43% |
| CC(C)[C@@H](CS(=O)(=O)C(C)C)N1C(=O)[C@@](C)(CC(=O)O)C[C@H](c2cccc(Cl)c2)[C@H]1c1ccc(Cl)cc1 | 2.3 | 3.7 | 3.54 | 4.65 | 4.3% |
| CC(=O)CCCCn1c(=O)c2c(ncn2C)n(C)c1=O [pentoxifylline] | 3.31 | 2.23 | 0.1 | 1.21 | -0.68% |
| C[C@H](NC[C@H](O)CP(=O)(O)Cc1ccccc1)c1ccc(Cl)c(Cl)c1 | 2.41 | 3.89 | 1.35 | 1.79 | 4.47% |
| CNC(=O)[C@@H](c1ccccc1)N1CCc2cc(OC)c(OC)cc2[C@@H]1CCc1ccc(C(F)(F)F)cc1 [almorexant] | 2.74 | 2.39 | 2.44 | 1.95 | 1.06% |
| Cc1cc(Nc2ccc(NC(=O)c3ccc(Nc4ccnc5ccccc45)cc3)cc2)nc(N)n1 | -1.09 | 0.62 | 2.48 | 3.69 | 20.3% (active) |
| CN[C@@H](C)CCC=C(C)C [isometheptene-mucate] | -0.09 | 2.18 | 0.64 | -1.17 | -0.16% |
| CN[C@H]1C(=O)N[C@@H]2Cc3ccc(cc3)Oc3cc4cc(c3O[C@@H]3O[C@H](C(=O)O)[C@@H](O)[C@H](O)[C@H]3NC(=O)CCCCCCCCC(C)C)Oc3ccc(cc3Cl)[C@@H](O)[C@@H]3NC(=O)[C@H](NC(=O)[C@@H]4NC(=O)[C@@H](NC2=O)c2cc(cc(O)c2Cl)Oc2cc1ccc2O)c1ccc(O)c(c1)-c1c(O[C@H]2O[C@H](CO)[C@@H](O)[C@H](O)[C@@H]2O)cc(O)cc1[C@@H](C(=O)NCCCN(C)C)NC3=O [dalbavancin] | -5.95 | -0.74 | -2.73 | -0.14 | 1.46% |
| O=C(Nc1ccccc1)c1ccccc1O [salicylanilide] | -4.46 | -2.22 | -1.24 | 1.14 | 0.54% |
| COc1ccc(OC)c([C@@H](O)CNC(=O)CN)c1 [midodrine] | 1.29 | 3.25 | -1.42 | 0.19 | -0.39% |
| CCCC(=O)O[C@]1(C(=O)CCl)[C@@H](C)C[C@H]2[C@@H]3CCC4=CC(=O)C=C[C@]4(C)[C@@]3(F)C(=O)C[C@@]21C [clobetasone-butyrate] | -0.68 | -1.04 | -5.39 | -1.94 | 0.48% |
| COc1cc2ncnc(Nc3cccc(Br)c3)c2cc1OC | -2.89 | -3.44 | -2.56 | -11.5 | 36.3% (active) |
| CNc1ncnc2c1ncn2[C@@H]1O[C@H](CO)[C@@H](O)[C@H]1O [N6-methyladenosine] | 1.25 | 1.97 | -1.29 | 0.63 | 2.03% |
| FC(F)(F)c1ccc(CNc2ccc(Cc3c[nH]c4ncccc34)cn2)cc1 | 3.02 | 0.15 | 0.15 | -0.39 | -1.01% |
| Cc1ccccc1N1CCN(CCc2nnc3n2CCCC3)CC1 [dapiprazole] | -2.9 | -2.22 | 0.65 | -0.37 | 0.44% |
| COc1cc(C(=O)NCCCCCC(=O)O)cc(OC)c1OC [capobenic-acid] | -6.75 | -2.2 | -0.79 | -1.85 | 2.8% |
| CC(C)NNC(=O)c1ccncc1 [iproniazid] | 0.77 | -0.06 | 0.89 | 0.46 | -1.76% |
